Measurements: PubChem BioAssay (NCATS)
Records with an inconclusive call do not appear. Activity calls are given as the source filed them. Unless noted, calls follow the shape of the dose curve; as a rule, active = well fitted curve in either direction with a large enough effect (not every such curve was filed as active); inconclusive = small, poorly fitted or top-dose-only effect, or another doubt; inactive = flat fitted curve, though single readings scatter.

Experiments:
[1] = molecular target: Lysosomal acid glucosylceramidase (Homo sapiens) (UniProt P04062); experiment: Glucocerebrosidase-p2 (AID 348; in the data active = potency below about 10 µM; also: potency is read from the fitted curve at half-maximal effect); details: purified GBA, blue fluorogenic substrate, 40 min
In short: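 Normal human glucocerebrosidase (0.2 nM) with blue fluorogenic substrate (80 uM final) in citrate/phosphate pH 5.9 with 10mM sodium taurocholate, 0.01% tween-20; 40 min RT, NaOH/glycine stop; fluorescence Ex 365/Em 440; AC50 from a titration from 0.6 nM upwards.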

[2] = AP1 Signaling Pathway (AID 357); details: ME-180 AP-1-bla reporter, EGF-induced, beta-lactamase ratio, 5 h; at 7.69 µM (top of the series) unless noted;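 also: ME-180 reporter cells stimulated with EGF at its EC50 level; % is scaled to controls: 0 for no effect and ±100 for the full control effect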
In short: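 Titration-series screen for positive or negative modulators of EC50 EGF-induced signaling in ME-180 cells carrying an AP-1-driven beta-lactamase reporter. After 5 hours at 37 degrees Celsius, CCF4 460nm/530nm emission ratio gave %Activity; AC50 values derived.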

[3] = molecular target: Cytochrome P450 1A2 (Homo sapiens) (UniProt P05177); experiment: p450-cyp1a2 (AID 410; calls by dose curve;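 also: -100% = full effect of reference inhibitor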); details: recombinant CYP1A2, luciferin-ME demethylation, luminescence; series mostly up to 11.4 µM
In short: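 Luminescent demethylation readout: Luciferin-ME (100uM, equal to Km) turned over by 20nM CYP1A2 for 60 min at room temperature after NADPH regeneration addition, following 10 min compound preincubation. Normalization used 57 uM furafylline as full inhibition.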

[4] = NFAT Signaling Pathway (AID 444); details: Jurkat NFAT-bla M1, carbachol, beta-lactamase ratio, 5 h; at 7.69 µM (top of the series) unless noted;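 also: carbachol stimulus at about its EC50 of 1 µM final; % is scaled to controls: 0 for no effect and ±100 for the full control effect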
In short: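 Read-out: CCF4 FRET ratio (460 nm/530 nm) after 1 h RT dye loading, used for %activity and AC50 from titration series. Cells: Jurkat NFAT-β-lactamase/M1 line, treated with compound plus 1 uM carbachol for 5 h, 37 °C.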

[5] = Stat Signaling Pathway (AID 446); details: ME-180 SIE beta-lactamase reporter, IL-6 stimulated, 5 h; at 7.69 µM (top of the series) unless noted;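 also: ME-180 cervical cancer cells given 40 pM IL-6 alongside compound; SIE-controlled beta-lactamase reporter measured as 460/530 nm FRET emission ratio; % is scaled to controls: 0 for no effect and ±100 for the full control effect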
In short: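 FRET read-out (405 nm excitation, 460/530 nm emission) of a beta-lactamase reporter under a STAT-inducible element in ME-180 cervical carcinoma cells. Cells with compound receive 40 pM IL-6 for 5 h. Values are normalised to AC90 stimulation and AC90 JAK-inhibitor controls.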

[6] = molecular target: Glucocorticoid receptor (Homo sapiens) (UniProt P04150); experiment: GR-GFP Redistribution (AID 450;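 active = compounds whose dose series gives a full or clear partial fitted curve of increased nuclear translocation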; also: potency is read from the fitted curve at half-maximal effect); details: U2OS GR-GFP nuclear translocation, laser cytometry, 2 h
[7] = molecular target: Glucocorticoid receptor (Homo sapiens) (UniProt P04150); experiment: GR-EFC Redistribution (AID 451; calls by dose curve; also: potency is read from the fitted curve at half-maximal effect); details: CHO-K1 GR-EFC translocation, beta-gal luminescence, 2 h
In short: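 Translocation of GR-ED fusion to nuclear EA restores b-gal, read by luminescence after 1 h room-temperature detection. Engineered CHO-K1 biosensor cells, 1,000/well, exposed 2 h at 37 C to titrations up to 46 uM final.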

[8] = molecular target: Mitogen-activated protein kinase 10 (Mus musculus) (UniProt Q61831); experiment: JNK3 AlphaScreen Assay (AID 530); details: JNK3 lysate, c-Jun phosphorylation; series mostly up to 57.1 µM;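 also: kinase came from lysate of stimulated human HepG2 cells; signal reports phosphorylation of biotinylated GST-cJun 1-79 at Ser73 with 10 µM ATP; % is scaled to controls: 0 for no effect and ±100 for the full control effect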
In short: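 qHTS titrations with 15 min compound pre-incubation before adding ATP (10 uM final). Read-out: AlphaScreen of Ser73-phosphorylated biotin-GST-cJun using HepG2 lysate JNK3 activated by IL-1β and TNFα.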

[9] = molecular target: 3',5'-cyclic-AMP phosphodiesterase 4B (Homo sapiens) (UniProt Q07343); experiment: qHTS Assay for Inhibitors of PDE-IV (AID 607; active = well fitted activation curve with a large enough effect in the main read-out, with a control signal flat, not every such curve was filed as active; also: % of control where 0% means no effect); details: HEK293 ACTOne CNG channel cells, membrane potential fluorescence; series mostly up to 22.9 µM
In short: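 Cell-based read-out of cAMP via a modified cyclic nucleotide-gated channel and membrane potential dye (535/590 nm) in HEK293 cells expressing PDE4 endogenously. Compounds tested up to 22.9 uM final; 100 uM RO 20-1724 reference.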

[10] = system: HIV-1 nucleocapsid protein NCp7 (binding to TG oligonucleotide); experiment: HIV Nucleocapsid (AID 346; call rule not given here;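 also: potency is read from the fitted curve at half-maximal effect; potency is for inhibitors that block NC binding and lower polarization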); details: HIV-1 NC / fluorescein-TGTGTGTG probe, fluorescence polarization
In short: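 HIV-1 NC (100 nM) binding to fluorescein-labelled ssDNA TG4xF (10 nM) in Hepes pH 7.5, 250mM NaCl, 1uM ZnCl2, TCEP and 2-mercaptoethanol; compounds pin-transferred, 1 hr room temperature, fluorescence polarization read on CCD imager.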

[11] = qHTS Assay for Identification of Small Molecule Agonists for Hypoxia Response Element Signaling Pathway (AID 914; active = well fitted activation curve with a large enough effect in the signal ratio, with a control signal flat, not every such curve was filed as active; the % refers to the signal ratio; also: % of control where 0% means no effect); details: ME-180 (cervical carcinoma) HRE-bla reporter, beta-lactamase ratio, CoCl2, 17 h; active compounds read high
In short: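 HRE-bla ME-180 assay for agonist-like enhancement of an EC50 CoCl2 stimulus: 17 h at 37 degrees Celsius, CCF4 for 2.5 h, ratiometric 460/530 nm signal converted to %Activity and fitted to AC50.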

[12] = molecular target: Cytochrome P450 2C19 (Homo sapiens) (UniProt P33261); experiment: qHTS Assay for Inhibitors and Substrates of Cytochrome P450 2C19 (AID 899; active = well fitted inhibition curve with a large enough effect; also: % is scaled to controls: 0 for no effect and ±100 for the full control effect; nearly all actives have a fitted effect of over 60% in size); details: recombinant CYP2C19, luciferin-H EGE luminescence; series mostly up to 11.4 µM
In short: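 Luminescence readout of luciferin formed from 10uM Luciferin-H EGE (KM level) by 5 nM CYP2C19 in 50mM KPO4. 60 min NADPH-driven reaction at 37C after 10 min compound preincubation; data scaled to 57uM ketoconazole inhibition.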

Glucocorticoid receptor (Homo sapiens), sequence (P04150 whole entry, looked up, the tested form may be a part): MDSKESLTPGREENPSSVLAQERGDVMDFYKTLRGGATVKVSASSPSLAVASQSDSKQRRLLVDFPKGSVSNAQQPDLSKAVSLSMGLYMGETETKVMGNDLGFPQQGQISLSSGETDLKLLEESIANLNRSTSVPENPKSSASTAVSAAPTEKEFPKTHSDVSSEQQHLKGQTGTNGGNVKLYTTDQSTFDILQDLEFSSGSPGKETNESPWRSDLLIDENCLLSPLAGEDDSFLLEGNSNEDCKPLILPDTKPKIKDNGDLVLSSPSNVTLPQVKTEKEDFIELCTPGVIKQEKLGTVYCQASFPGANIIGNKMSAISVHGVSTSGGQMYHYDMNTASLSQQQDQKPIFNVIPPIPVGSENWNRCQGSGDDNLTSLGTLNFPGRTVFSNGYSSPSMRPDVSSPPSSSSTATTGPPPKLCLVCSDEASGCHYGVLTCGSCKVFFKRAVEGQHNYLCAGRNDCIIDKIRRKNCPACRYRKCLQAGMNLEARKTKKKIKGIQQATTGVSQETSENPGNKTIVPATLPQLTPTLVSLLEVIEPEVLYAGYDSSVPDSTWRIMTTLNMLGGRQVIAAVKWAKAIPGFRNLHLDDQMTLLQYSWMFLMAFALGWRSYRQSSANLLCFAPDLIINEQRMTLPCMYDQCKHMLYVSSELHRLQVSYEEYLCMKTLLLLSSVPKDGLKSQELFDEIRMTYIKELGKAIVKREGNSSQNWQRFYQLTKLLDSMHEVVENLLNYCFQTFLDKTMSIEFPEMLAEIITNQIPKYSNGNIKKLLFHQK
Lysosomal acid glucosylceramidase (Homo sapiens), sequence (P04062 whole entry, looked up): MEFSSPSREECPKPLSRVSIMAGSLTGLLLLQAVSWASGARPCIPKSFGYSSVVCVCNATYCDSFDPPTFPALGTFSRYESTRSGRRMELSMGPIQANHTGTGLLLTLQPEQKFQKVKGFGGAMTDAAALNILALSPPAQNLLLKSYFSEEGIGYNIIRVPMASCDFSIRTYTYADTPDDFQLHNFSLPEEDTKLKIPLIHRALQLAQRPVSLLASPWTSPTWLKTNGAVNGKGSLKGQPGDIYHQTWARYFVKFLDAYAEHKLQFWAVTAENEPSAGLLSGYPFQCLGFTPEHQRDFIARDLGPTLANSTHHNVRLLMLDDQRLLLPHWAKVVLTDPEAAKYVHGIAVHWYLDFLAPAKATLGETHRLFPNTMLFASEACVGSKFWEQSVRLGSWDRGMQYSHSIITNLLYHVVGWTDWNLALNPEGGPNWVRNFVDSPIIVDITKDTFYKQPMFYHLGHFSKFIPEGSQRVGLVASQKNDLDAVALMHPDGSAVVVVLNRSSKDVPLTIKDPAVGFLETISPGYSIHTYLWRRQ
Cytochrome P450 1A2 (Homo sapiens), sequence (P05177 whole entry, looked up): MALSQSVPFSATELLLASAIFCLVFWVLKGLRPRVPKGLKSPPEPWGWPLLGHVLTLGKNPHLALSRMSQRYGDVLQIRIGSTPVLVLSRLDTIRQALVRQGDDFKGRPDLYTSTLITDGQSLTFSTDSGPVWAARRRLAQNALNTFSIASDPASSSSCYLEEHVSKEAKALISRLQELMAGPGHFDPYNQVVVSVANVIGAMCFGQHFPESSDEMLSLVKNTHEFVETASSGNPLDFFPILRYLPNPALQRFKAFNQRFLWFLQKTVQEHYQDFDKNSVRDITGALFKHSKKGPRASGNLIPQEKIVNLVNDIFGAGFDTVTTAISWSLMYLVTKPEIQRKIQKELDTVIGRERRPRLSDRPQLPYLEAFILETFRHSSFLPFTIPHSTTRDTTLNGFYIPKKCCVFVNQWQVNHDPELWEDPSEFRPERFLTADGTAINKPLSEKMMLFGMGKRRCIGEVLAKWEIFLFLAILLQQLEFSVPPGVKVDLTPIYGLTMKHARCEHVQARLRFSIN
3',5'-cyclic-AMP phosphodiesterase 4B (Homo sapiens), sequence (Q07343 whole entry, looked up): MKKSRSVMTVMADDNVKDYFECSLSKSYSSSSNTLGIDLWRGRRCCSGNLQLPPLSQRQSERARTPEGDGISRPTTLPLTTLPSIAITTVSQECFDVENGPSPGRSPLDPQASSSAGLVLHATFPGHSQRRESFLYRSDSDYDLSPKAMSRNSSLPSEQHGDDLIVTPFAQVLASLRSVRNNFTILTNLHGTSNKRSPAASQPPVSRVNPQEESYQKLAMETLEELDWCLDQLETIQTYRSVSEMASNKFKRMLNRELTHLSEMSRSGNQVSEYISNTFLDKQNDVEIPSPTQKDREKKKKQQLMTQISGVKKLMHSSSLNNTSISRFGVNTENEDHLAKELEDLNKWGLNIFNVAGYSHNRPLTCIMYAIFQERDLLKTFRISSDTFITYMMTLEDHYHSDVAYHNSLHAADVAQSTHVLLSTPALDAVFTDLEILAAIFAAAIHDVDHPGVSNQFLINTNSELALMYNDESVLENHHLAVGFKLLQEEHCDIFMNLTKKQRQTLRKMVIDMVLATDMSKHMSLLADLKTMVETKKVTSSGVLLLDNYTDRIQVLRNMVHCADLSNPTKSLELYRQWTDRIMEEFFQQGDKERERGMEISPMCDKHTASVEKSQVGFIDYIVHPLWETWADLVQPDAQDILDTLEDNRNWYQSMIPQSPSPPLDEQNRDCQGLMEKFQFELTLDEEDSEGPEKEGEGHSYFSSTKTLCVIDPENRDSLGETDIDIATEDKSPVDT
Cytochrome P450 2C19 (Homo sapiens), sequence (P33261 whole entry, looked up): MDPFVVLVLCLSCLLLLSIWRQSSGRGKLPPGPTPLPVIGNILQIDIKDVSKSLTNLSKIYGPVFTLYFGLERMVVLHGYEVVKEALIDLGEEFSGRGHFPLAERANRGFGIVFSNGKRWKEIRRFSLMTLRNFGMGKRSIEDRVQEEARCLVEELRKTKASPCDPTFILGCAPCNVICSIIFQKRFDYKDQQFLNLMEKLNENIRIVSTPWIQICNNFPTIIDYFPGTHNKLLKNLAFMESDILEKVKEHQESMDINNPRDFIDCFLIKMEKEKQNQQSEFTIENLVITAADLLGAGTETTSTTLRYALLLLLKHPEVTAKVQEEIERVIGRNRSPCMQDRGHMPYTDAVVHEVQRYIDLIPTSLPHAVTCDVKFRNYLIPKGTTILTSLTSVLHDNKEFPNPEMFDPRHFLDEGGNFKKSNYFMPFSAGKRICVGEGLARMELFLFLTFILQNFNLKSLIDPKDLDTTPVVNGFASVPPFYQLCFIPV

C[C@@]12CC[C@H](O[C@@H]3O[C@H](CO)[C@@H](O)[C@H](O)[C@@H]3O)C[C@@H]1CC[C@H]1[C@H]2CC[C@@]2(C)[C@@H](C3=CCOC3=O)CC[C@]12O
inactive: Potency [1] > 11.4 µM | activity change, negative = inhibition [2] -9.15% | Potency [3] | activity change, negative = inhibition [4] 2.85% | activity, negative = inhibition [5] 12.3% | Potency [6] > 46 µM | Potency [7] > 9.22 µM | activity change, negative = inhibition [8] 8.37% [at 11.4 µM] | outcome [9]

CS(=O)(=O)Nc1cccc(-c2nc(NC3CC3)c3ccccc3n2)c1
inactive: Potency [10] > 20 µM

O=C(Oc1ccccc1)N1CCC[C@@]2(CCN(Cc3nccs3)C2)C1
inactive: Potency [10] > 20 µM | Potency [1] > 11.4 µM | activity change, negative = inhibition [2] -15.6% | activity change, negative = inhibition [4] -0.597% | activity, negative = inhibition [5] -14.8% | Potency [7] > 46 µM | Potency [8] | outcome [9]

CNc1ncnc2ccc(-c3ccccc3OC)cc12
inactive: Potency [10] > 20 µM

c1csc(CN2CCCC3(CCNCC3)C2)n1
inactive: Potency [10] > 20 µM | Potency [1] > 11.4 µM | activity change, negative = inhibition [2] 10.8% | Potency [3] | activity change, negative = inhibition [4] -10.2% | activity, negative = inhibition [5] -5.01% | Potency [7] > 46 µM | Potency [8] | outcome [9]

COCCn1c(=O)c(-c2ccc(OC)cc2)nc2cnc(Oc3cccc(Cl)c3)nc21
inactive: Potency [10] > 20 µM

O=c1c(-c2cccs2)nc2cnc(Oc3cccc(Cl)c3)nc2n1C[C@H]1CCCO1
inactive: Potency [10] > 20 µM

[N-]=[N+]=CC(=O)CC[C@H](N)C(=O)O
inactive: Potency [1] > 11.4 µM | activity change, negative = inhibition [2] 6.38% | Potency [3] | activity change, negative = inhibition [4] -6.88% | activity, negative = inhibition [5] 6.39% | Potency [6] > 46 µM | Potency [7] > 9.22 µM | activity change, negative = inhibition [8] 31.7% [at 11.4 µM] | outcome [9]

O[C@H](CN1CC1)[C@@H](O)CN1CC1
inactive: Potency [1] > 11.4 µM | activity change, negative = inhibition [2] 10.5% | Potency [3] | activity change, negative = inhibition [4] -21.2% | activity, negative = inhibition [5] 2.88% | Potency [6] > 46 µM | Potency [7] > 9.22 µM | activity change, negative = inhibition [8] 2.9% [at 11.4 µM] | outcome [9]

c1cncc(CNc2ncncc2-c2cccnc2)c1
inactive: Potency [10] > 20 µM

CC[C@@]1(O)C(=O)OCc2c1cc1n(c2=O)Cc2cc3c(NC(=O)CN)cccc3nc2-1
inactive: Potency [1] > 11.4 µM | activity change, negative = inhibition [2] -9.07% | activity change, negative = inhibition [3] -12.3% [at 2.29 µM] | activity change, negative = inhibition [4] -29.2% | activity, negative = inhibition [5] -20.5% | Potency [6] > 46 µM | Potency [7] > 9.22 µM | activity change, negative = inhibition [8] -2.05% [at 11.4 µM] | outcome [9]

COc1ccc(Oc2ncc3nc(-c4cccs4)c(=O)n(CCC#N)c3n2)cc1
inactive: Potency [10] > 20 µM

O=C(NCP(=O)(O)O)c1cccnc1
inactive: Potency [1] > 11.4 µM | activity change, negative = inhibition [2] 23.1% | Potency [3] | activity change, negative = inhibition [4] 5.87% | activity, negative = inhibition [5] 4.58% | Potency [6] > 46 µM | Potency [7] > 9.22 µM | activity change, negative = inhibition [8] 0.703% [at 11.4 µM] | outcome [9]

CN(C)CS/C(N)=N/[C@H](O)C(Cl)(Cl)Cl
inactive: Potency [1] > 11.4 µM | activity change, negative = inhibition [2] 1.46% | activity change, negative = inhibition [3] 4.1% [at 2.29 µM] | activity change, negative = inhibition [4] 23.1% | activity, negative = inhibition [5] 3.46% | Potency [6] > 46 µM | Potency [7] > 9.22 µM | activity change, negative = inhibition [8] 3.54% [at 11.4 µM] | outcome [9] | activation [11] 7.72%

O=C(O)C[O][Sb][O]CC(=O)O
inactive: Potency [1] > 11.4 µM | activity change, negative = inhibition [2] 4.83% | activity change, negative = inhibition [3] -7.8% [at 2.29 µM] | activity change, negative = inhibition [4] 6.08% | activity, negative = inhibition [5] 7.88% | Potency [6] > 46 µM | Potency [7] > 9.22 µM | activity change, negative = inhibition [8] 1.01% [at 11.4 µM] | outcome [9] | Potency [12]

COc1cc2c(cc1OC)[C@@]13CCN4CC5=CCO[C@H](CC(=O)O)[C@@H]([C@H]1N2)[C@H]5C[C@H]43
inactive: Potency [1] > 11.4 µM | activity change, negative = inhibition [2] -1.41% | Potency [3] | activity change, negative = inhibition [4] 9.02% | activity, negative = inhibition [5] 1.37% | Potency [6] > 46 µM | Potency [7] > 9.22 µM | outcome [9]
